ALDH1A1 block = inhibitors of human aldehyde dehydrogenase 1A1 | P00352 | Purified ALDH1A1, NADH fluorescence, propionaldehyde substrate | Potency, µM (series often up to 75.3 µM), for the others: at the top dose activity, negative = inhibition, actives largely listed as inhibitors | actives 7.3% (n = 220,000);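 note: potency is the fitted concentration of half-maximal effect; plate controls were no enzyme wells and a reference inhibitor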
FBPA coupling cs = inhibits coupling enzyme system, counter-screen for aldolase hits; coupling enzyme system counterscreen, AmpLite Red fluorescence; activity change, negative = inhibition, % at 58.2 µM, hits read low; actives 0.67% (n = 290,000); in the data active = activity change below about -30%
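Activity here indicates interference with the coupling reaction, not aldolase inhibition. Compounds at 57.5 uM final met coupling enzymes for 10 min at RT; substrate and AmpLite Red detection followed, with a 525/598 nm fluorescence read after 20 min.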
GoLoco inh red = inhibitors of human Gai1-RGS12 GoLoco interaction (red fluorophore) | P63096 | Gai1:RGS12 GoLoco peptide FP, rhodamine, 10 min | Potency, µM (top dose mostly 61.6 µM), inactives show top-dose activity, negative = inhibition, actives largely listed as inhibitors | actives 0.44% (n = 230,000); active = well fitted inhibition curve with a large enough effect, not every such curve was filed as active; inactive = no such curve, though single readings can be large or run the other way; note: potency is the fitted concentration of half-maximal effect; nearly all actives have a fitted effect of over 30% in size
Target sequence (P63096 whole entry, looked up): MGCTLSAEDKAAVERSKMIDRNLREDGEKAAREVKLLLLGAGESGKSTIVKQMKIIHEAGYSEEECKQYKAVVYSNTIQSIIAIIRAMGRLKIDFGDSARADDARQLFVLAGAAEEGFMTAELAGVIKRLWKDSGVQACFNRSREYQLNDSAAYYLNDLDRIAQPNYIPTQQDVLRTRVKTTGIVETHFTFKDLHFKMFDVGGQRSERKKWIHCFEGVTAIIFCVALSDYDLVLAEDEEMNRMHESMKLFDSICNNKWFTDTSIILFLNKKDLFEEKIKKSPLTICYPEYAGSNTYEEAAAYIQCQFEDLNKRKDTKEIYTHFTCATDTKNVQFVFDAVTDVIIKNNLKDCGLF
KDM4E inh = inhibitors of human JMJD2E histone demethylase. B2RXH2. JMJD2E catalytic domain, FDH-coupled NADH fluorescence (FDH is formaldehyde dehydrogenase). Potency, µM (series often up to 57.1 µM), for the others: at the highest dose activity change, negative = inhibition, actives largely listed as inhibitors. actives 1.6% (n = 230,000). AID 2147;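 note: potency is the fitted concentration of half-maximal effect; 0% = wells with enzyme and -100% = buffer wells without enzyme; nearly all actives have a fitted effect of over 50% in size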
Target sequence (B2RXH2 1-337 limits assumed): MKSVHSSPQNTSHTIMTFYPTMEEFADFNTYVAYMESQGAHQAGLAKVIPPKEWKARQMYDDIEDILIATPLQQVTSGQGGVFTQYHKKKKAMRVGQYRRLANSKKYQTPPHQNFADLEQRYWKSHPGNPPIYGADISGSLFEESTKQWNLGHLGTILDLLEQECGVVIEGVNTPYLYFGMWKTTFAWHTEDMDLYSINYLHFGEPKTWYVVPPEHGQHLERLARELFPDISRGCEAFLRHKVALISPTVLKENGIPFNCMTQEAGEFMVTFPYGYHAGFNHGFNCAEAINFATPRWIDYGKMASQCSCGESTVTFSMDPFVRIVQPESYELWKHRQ
NPSR antagonist = antagonists of human neuropeptide S receptor cAMP signaling; Potency, µM (top dose mostly 38.3 µM), inactives show at the highest dose activity change, negative = inhibition, usual class: inhibitors; actives 1% (n = 220,000); AID 1461; CHO-NPSR cells, cAMP TR-FRET, antagonist mode; Q6W5P4; active = well fitted curve in the direction sought with a large enough effect; inconclusive = small, poorly fitted or top-dose-only effect, or another doubt; inactive = no such curve, though single readings can be large; an effect the other way counts as inactive or inconclusive; note: potency is the fitted concentration of half-maximal effect; nearly all actives have a fitted effect of over 50% in size
Sfp PPTase inh = inhibitors of Bacillus subtilis Sfp phosphopantetheinyl transferase; Q9F4F7; Biochemical Sfp PPTase activity, qHTS; Potency, µM, without a hit: largest response in the series, negative = inhibition, most hits filed as inhibitors; actives 3.5% (n = 310,000); active = well fitted curve in the direction sought with a large enough effect; inconclusive = small, poorly fitted or top-dose-only effect, or another doubt; inactive = no such curve, though single readings can be large; an effect the other way counts as inactive or inconclusive;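 note: the enzyme is Sfp with the accession as filed and its product quenches rhodamine fluorescence; potency is the fitted concentration of half-maximal effect; 0% = enzyme reaction without inhibitor and -100% = no enzyme wells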
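Buffer: 50 mM Hepes-Na pH 7.6, 10 mM MgCl2, 0.01% Nonidet P-40, 0.01% BSA. Enzyme 15 nM, pre-exposed to compound 15 min; substrates then added and fluorescence change tracked over 30 min.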
* marks the source's active call; other numbers are inactive results; ? = inconclusive; / = not tested or not shown; ! = repeats disagree; [ ] = remark or other dose. Sampled rows, rich in hits. Any-hit rate of the full collection: about 8.5%. Unless noted, calls come from the whole dose curve; as a rule, active = well fitted inhibition curve with a large enough effect (not every such curve was filed as active); inconclusive = small, poorly fitted or top-dose-only effect, or another doubt; inactive = no such curve, though single readings can be large or run the other way. Unless noted, % is set by controls: 0 for no effect and ±100 for the full control effect.

SMILES | ALDH1A1 block | FBPA coupling cs | GoLoco inh red | KDM4E inh | NPSR antagonist | Sfp PPTase inh
O=C(CN1CCN(S(=O)(=O)c2ccc(F)cc2)CC1)c1ccc(O)c(O)c1 | ? | -6.4 | -29.2% | 4.47µM* | -3.8% | 17.8µM*
CS(=O)(=O)N1CCN(c2ccc([N+](=O)[O-])c(N3CCOCC3)c2)CC1 | -10.5% | -0.5 | 3.2% | -2.7% | -10.1%[46.1 µM] | 2.0%
Cc1ccc(C(C)C)c(OCCCCN2CCNCC2)c1 | / | -1.0 | / | / | / | 56.2µM*
CN(C)CCCN(C(=O)c1ccc(S(=O)(=O)N(C)C2CCCCC2)cc1)c1nc2ccc(F)cc2s1 | / | / | / | / | / | -20.2%
CN(C)S(=O)(=O)c1cc(NC(=O)CN2CCOCC2)ccc1Cl | -7.3% | 0.5 | 8.1% | 1.5% | 4.7% | 23.8%
Cc1cc(C)c2nc(-c3ccccn3)cc(C(=O)Nc3ccc(S(=O)(=O)Nc4onc(C)c4C)cc3)c2c1 | -6.4% | 1.2 | -1.9% | -5.0% | -56.3% | 35.5µM*
COc1ccc(CNC(=O)CSCc2c(F)cccc2Cl)cc1 | 2.24µM* | -1.6 | -26.7% | -26.0% | 15.5% | 0.9%
O=C(c1ccco1)[C@@H]1[C@@H]2C(=O)N(c3ccc(F)cc3)C(=O)[C@@H]2C2c3ccccc3C=CN21 (stereo not given in full) | 12.6µM* | -39.7* | 83.5% | -29.1% | -10.2%[46.1 µM] | -28.6%
CCOC(=O)Cc1csc(NC(=O)c2csc3c2CCCC3)n1 | 14.1µM* | -6.5 | 166.1% | -21.3% | ? | -17.0%
CCOc1ccc(S(=O)(=O)N2CCN(c3ccccc3F)CC2)c2cccnc12 | -10.1% | 0.1 | 8.2% | -0.4% | 7.1% | -10.7%
CCCCC1OC23CCCCC2C(C#N)(C#N)C1(C#N)C(=N)O3 (stereo not given) | 1.78µM* | -45.0* | 28.2µM* | 6.5% | 12.6% | -0.6%
Cc1ccc(S(=O)(=O)/N=C2\SC(CC(=O)Nc3ccc(F)cc3)C(=O)N2c2ccccc2)cc1 (stereo not given) | 5.62µM* | 1.1 | 3.4% | -0.2% | -16.1% | -4.7%
CC(=O)N1c2c(cc(Br)cc2S(=O)(=O)N2CCN(c3ccccc3F)CC2)CC1C (stereo not given) | / | 2.7 | / | / | / | -0.8%
COc1cccc(NC(=O)Cn2c(=O)n(C)c(=O)c3sc4c(c32)COC(C)(C)C4)c1 | / | / | / | / | / | 6.7%
Cc1cc2c(=O)oc(-c3ccc(Br)cc3)nc2s1 | -12.1% | 1.8 | -6.6% | ? | 40.1% | 13.2%
CC1(C)Cc2c(C#N)c(NCc3ccco3)nc(-c3ccco3)c2CO1 | ? | -3.2 | 19.9% | ? | -2.2%[46.1 µM] | 3.55µM*
Cc1cccc(-c2nc(CN3CCN(Cc4cccc(F)c4)CC3)c(C)o2)c1 | / | -0.3 | / | / | / | -2.3%
CCOc1cc(/C=C2\C(=O)N(CCc3ccc(OC)c(OC)c3)C(C)=C2C(=O)OC)ccc1O | 11.2µM* | -16.2 | -27.9% | -14.8% | 12.8% | 50.1µM*
Cc1ccc2cc(CN(Cc3cccs3)Cc3nnnn3CC3CCCO3)c(=O)[nH]c2c1C (stereo not given) | ? | 1.0 | 24.8% | ? | -23.9%[46.1 µM] | 4.8%
COc1ccc(C(=O)NCc2ccc(-n3cccc3)cc2)cc1OC | ? | 1.2 | -2.1% | 8.6% | -10.3% | 9.0%
O=C(Nc1ccc(NC(=O)c2cccs2)cc1)c1ccco1 | -3.3% | 1.1 | 4.5% | ? | -4.0%[46.1 µM] | -1.5%
COc1cc(F)ccc1S(=O)(=O)N1CCN(c2ccccc2)CC1 | / | 2.4 | / | / | / | 0.0%
CCn1cc(C(=O)NCc2cccnc2)c2cc(OC)c(OC)cc2c1=O | 25.1µM* | -2.9 | 6.6% | ? | 1.3%[46.1 µM] | 2.2%
O=c1[nH]cnc2c1N=C(c1cccc([N+](=O)[O-])c1)CC(c1ccccc1)N2 (stereo not given) | -13.6% | 0.4 | 9.2% | 3.5% | -13.7% | -18.5%
O=C(Nc1ncccc1O)c1cccc(S(=O)(=O)N2CCc3ccccc32)c1 | -11.6% | 3.1 | -3.5% | -24.8% | -15.8%[46.1 µM] | 3.6%
SMILES | ALDH1A1 block | FBPA coupling cs | GoLoco inh red | KDM4E inh | NPSR antagonist | Sfp PPTase inh
Cc1ccc(NC(=O)COC(=O)CCc2ccc(S(=O)(=O)N3CCOCC3)cc2)c(C)c1 | 11.8% | -0.6 | 5.3% | 14.2% | 12.1% | 15.6%
Cc1c(N=Nc2ccc(O)cc2)c(=O)n(-c2ccccc2)n1C | 6.1% | 1.6 | 9.1% | 0.8% | -15.0% | 13.1%
O=C1COC(c2ccccc2)C2CCCCN12 (stereo not given) | -5.6% | 8.6 | 6.5% | 8.1% | 6.7% | -7.0%
COc1cc(C(=O)OCC#N)ccc1OCc1c(C)noc1C | / | -2.8 | 1.2% | -3.7% | -2.5%[7.67 µM] | -4.8%
O=C(Cn1c(=O)[nH]c2sc3c(c2c1=O)CCCC3)NCC1CCCO1 (stereo not given) | / | -0.6 | / | / | / | 9.3%
Oc1ccc(Br)cc1Cn1nnc2ccccc21 | / | -0.5 | / | / | / | 5.3%
CC(C)(C)C1CCc2c(sc(NC(=O)CSc3ncn[nH]3)c2C#N)C1 (stereo not given) | 8.91µM* | -2.9 | 19.3% | 3.9% | -16.9%[46.1 µM] | ?
COC(=O)[C@@]1(Cc2ccc(F)cc2)[C@@H]2[C@@H](CC(=O)[C@H]2CC(=O)C(=O)N(C)C)CN1C(=O)c1ccccc1 | 20.1% | 2.5 | 4.1% | 15.8µM*! | 0.0% | -3.6%
C=CC1=C2C=C(C3CC3)N(CCOC)C=C2C(=O)C(C)(OC(=O)c2ccco2)C1=O (stereo not given) | 2.5%[13.5 µM] | -29.1 | -1.2%[14.2 µM] | -23.4%[11.4 µM] | / | 0.4%
O=C(Nc1c(F)cc(F)cc1Br)c1ccco1 | ? | -0.4 | 22.0% | 9.2% | -13.1%[46.1 µM] | 50.1µM*
Cc1sc2nc(SCC(=O)Nc3ccc(S(N)(=O)=O)cc3)[nH]c(=O)c2c1C | / | 0.7 | / | / | / | -11.2%
OCCNCCCCOc1cccc(Br)c1 | 1.3% | -2.8 | 2.9% | 5.9% | 15.5% | -17.7%
Cc1ccc(NS(=O)(=O)c2cc([N+](=O)[O-])ccc2NNC(=S)Nc2cccc(Cl)c2)c(C)c1 | 0.282µM* | -4.3 | 287.5% | ? | -25.6% | 7.94µM*
CCc1ccccc1N(C(=O)c1snc(C(N)=O)c1N)C(C(=O)NCC1CCCO1)c1c[nH]c2ccccc12 (stereo not given) | / | 0.3 | / | / | / | -1.7%
Cc1ccccc1NC(=O)CSc1ccc(-c2ccco2)nn1 | ? | -0.6 | 2.7% | ? | 14.9% | 22.4µM*
CCOC(=O)C1=C(C)N=c2s/c(=C/c3cccc([N+](=O)[O-])c3O)c(=O)n2C1c1ccccc1 (stereo not given) | / | 5.8 | / | / | / | 50.1µM*
Cc1cc(NC(=S)N(CCN2CCCCC2)Cc2ccco2)ccc1Cl | 7.94µM* | -5.2 | 146.1% | -5.2% | ? | -70.1%
COc1cnc(-c2ccccn2)nc1NC(C)C | 4.1% | -35.7* | 4.5% | -116.6% | -55.3% | 7.08µM*
Cc1cccc(CSc2cccc3cccnc23)c1 | ? | -6.9 | 6.2% | ? | 3.16µM* | -21.0%
CCOC(=O)COn1c(=O)c(-c2cccs2)[n+]([O-])c2ccccc21 | ? | -9.4 | 10.0% | ? | -15.5%[46.1 µM] | 10µM*
COc1cc(/C=C2/C(=O)NN(c3cccc(F)c3)C2=O)ccc1OC(=O)c1ccco1 | 22.4µM* | 0.7 | -3.2% | -1.4% | ? | 56.2µM*
COc1cccc(-c2csc(N3CCN(C(=O)Nc4ccccc4Cl)CC3)n2)c1 | 22.4µM* | -0.2 | 26.1% | 1.9% | 25.8% | 3.0%

Source: PubChem BioAssay
